Test results as given in PubChem BioAssay (Tox21).
“And” between values parts separate entries of the source, which are not always exact repeats. Equal entries are not always repeated. Inconclusive results are not listed. Entries that show only a call come without a potency. The source made the active and inactive calls. Unless noted, the call rests on the fitted dose curve; in most records, active means well fitted curve in the direction sought with a large enough effect in the repeat runs; inconclusive means weak or mixed curves; inactive means no such curve, though single readings can be large; an effect the other way counts as inactive or inconclusive. Positions of bridges follow the written chain, without caps; N, C: chain ends. Non-standard residues stand in square brackets, D forms with d. Residues, ends and D or L forms follow the SMILES beside them. *: point of attachment. Dab(CH2SO3H) = N[C@@H](CCNCS(=O)(=O)O)C(=O)O; X3 = CC[C@@H](C)CCCCC(=O)*; Dab = NCC[C@H](N)C(=O)O

What was measured:
[1] = qHTS assay for small molecule agonists of the p53 signaling pathway (AID 651631; calls by dose curve; further: nearly all actives have a fitted effect of over 15% in size; further: potency means the concentration at half of the fitted maximal effect)
Method in brief: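 HCT-116 cells carrying a stable p53 response element–beta-lactamase reporter were plated, rested 5 h at 37 °C, then exposed to compound in DMSO for 16 h at 37 °C; reporter activity was read as FRET substrate fluorescence after 2 h at room temperature.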

[2] = qHTS assay for small molecules that induce genotoxicity in human embryonic kidney cells expressing luciferase-tagged ATAD5 (AID 651632); further: nearly all actives have a fitted effect of over 15% in size; further: potency means the concentration at half of the fitted maximal effect
Method in brief: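 Test compounds were delivered by pin tool onto HEK293T reporter cells (2,000/well) expressing ATAD5 fused to luciferase. After 16 hr at 37C, 5% CO2, Amplite was added for 30 min at room temperature and luminescence was measured.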

[3] = qHTS assay for small molecule agonists of the p53 signaling pathway - cell viability (AID 651633; calls by dose curve; further: nearly all actives have a fitted effect of over 30% in size; further: potency means the concentration at half of the fitted maximal effect)
Method in brief: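 Viability counter-read: CellTiter-Glo luminescence (30 min, room temperature) in the same p53RE-bla plates. These plates had been exposed to compounds for 16 h at 37 C.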

[4] = qHTS assay for small molecules that induce genotoxicity in human embryonic kidney cells expressing luciferase-tagged ATAD5 - cell viability (AID 651634; calls by dose curve; further: nearly all actives have a fitted effect of over 25% in size; further: potency means the concentration at half of the fitted maximal effect)
Method in brief: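 Quantitative high-throughput format. HEK293T cells expressing ATAD5 fused to luciferase were plated at 2,000 cells/well and treated 15.5 hr with compound versus DMSO. Viability was determined by fluorescent live-cell protease substrate, 30 min at 37C.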

[5] = qHTS assay to test for compound auto fluorescence at 590 nm (red) in HepG2 cells (AID 720674)
Method in brief: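 We screened compounds on adherent HepG2 cells, incubating them for an hour at 37 C in 5% CO2 before reading emission at 590 nm under 540 nm excitation; values reflect equivalence to Rose Bengal sodium fluorescence.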

[6] = qHTS assay to test for compound auto fluorescence at 535 nm (green) in HepG2 cells (AID 720675)
[7] = qHTS assay to test for compound auto fluorescence at 460 nm (blue) in HEK293 cells (AID 720678)
Method in brief: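 Triamterene serves as the blue fluorophore standard. Compound signal at 405/460 nm is read in HEK293 wells (2,000 cells, 10% dialyzed FBS) after overnight treatment at 37C.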

[8] = qHTS assay to test for compound auto fluorescence at 590 nm (red) in HEK293 cells (AID 720679)
Method in brief: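 We plated HEK293 cells in 10% dialyzed FBS medium, let them adhere for 4-5 hr, then added 23 nL compound. Overnight at 37C and 5% CO2 preceded fluorescence measurement at 540/590nm.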

[9] = qHTS assay for small molecule disruptors of the mitochondrial membrane potential (AID 720635); further: potency means the concentration at half of the fitted maximal effect
Method in brief: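 Mitochondrial membrane potential tracked with Mito-MPS dye, red aggregates (ex 540/em 590 nm) against green monomers (ex 490/em 535 nm). Compound treatment 1 hr at 37C, dye 30 min in HepG2.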

[10] = qHTS assay for small molecule disruptors of the mitochondrial membrane potential - cell viability (AID 720634; calls by dose curve;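 further: human HepG2 liver cancer cells; series mostly up to about 83 µM; nearly all actives have a fitted effect of over 20% in size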)
Method in brief: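 Same-well counter-screen: following the MMP dye addition, CellTiter-Glo was added to 1 hr compound-treated HepG2 cells and luminescence read after 30 min at room temperature.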

SMILES | Potency [1] | Potency [2] | Potency [3] | Potency [4] | outcome [5] | Potency [6] | Potency [7] | outcome [8] | Potency [9] | Potency [10]
N[C@@H](Cc1cnc[nH]1)C(=O)O | inactive | inactive | inactive | inactive | inactive | inactive | inactive | inactive |  | 
CO/N=C(\C(=O)N[C@@H]1C(=O)N2C(C(=O)[O-])=C(C[n+]3cccc4c3CCC4)CS[C@H]12)c1csc(N)n1 | inactive | inactive | inactive | inactive | inactive |  | inactive | inactive | inactive | 
NC(N)=NCc1cccc(I)c1 | inactive | inactive | inactive | inactive | inactive | inactive | inactive | inactive | inactive | 
CC/C(=C(/CC)c1ccc(OP(=O)(O)O)cc1)c1ccc(OP(=O)(O)O)cc1 | inactive | inactive | inactive | inactive | inactive | inactive | inactive | inactive | inactive | 
CC[N+](CC)(CC)CCC(O)(c1ccccc1)C1CCCCC1 (centres undefined) | inactive | inactive | inactive | inactive | inactive | inactive | inactive | inactive | inactive | 
CCN(CC)C(=O)[C@]1(c2ccccc2)C[C@@H]1CN | inactive | inactive | inactive |  | inactive | inactive | inactive | inactive | inactive | inactive
COC(=O)[C@H]1[C@H]2C[C@H]3c4[nH]c5ccccc5c4CCN3C[C@H]2CC[C@@H]1O | inactive | inactive | inactive | inactive | inactive | inactive | inactive | inactive | inactive | 
CCC1OC(=O)C[C@@H](O)[C@H](C)[C@@H](O[C@@H]2O[C@H](C)C[C@H](N(C)C)[C@H]2O)[C@@H](CC=O)C[C@@H](C)C(=O)/C=C/[C@]2(C)OC2C1C (some centres undefined) | 29.8 µM (active) | inactive | inactive | inactive | inactive | inactive | inactive | inactive | inactive | 
CC(C)[N+]1(C)[C@@H]2CC[C@H]1CC(OC(=O)C(CO)c1ccccc1)C2 (some centres undefined) | inactive | inactive | inactive | inactive | inactive | inactive | inactive | inactive | inactive | 
CCN(CC)CCNC(=O)c1ccc(NS(C)(=O)=O)cc1 | inactive | inactive | inactive | inactive |  | inactive | inactive | inactive | inactive | 
C=CC[N+]1([C@H]2C[C@H]3[C@@H]4CC[C@H]5C[C@H](O)[C@@H](N6CCOCC6)C[C@]5(C)[C@H]4CC[C@]3(C)[C@H]2OC(C)=O)CCCC1 | inactive | inactive | inactive | inactive | inactive | inactive | inactive | inactive | inactive | 
CC(=O)OCC(=O)[C@@]1(O)CC[C@H]2[C@@H]3CCC4=CC(=O)CC[C@]4(C)C3=CC[C@@]21C | inactive | inactive | inactive |  | inactive | inactive | inactive | inactive | inactive | inactive
CSCC[C@H](NC(=O)[C@H](Cc1ccc(OS(=O)(=O)O)cc1)NC(=O)[C@@H](N)CC(=O)O)C(=O)NCC(=O)N[C@@H](Cc1c[nH]c2ccccc12)C(=O)N[C@@H](CCSC)C(=O)N[C@@H](CC(=O)O)C(=O)N[C@@H](Cc1ccccc1)C(N)=O | inactive | inactive | inactive |  | inactive |  | inactive | inactive | inactive | inactive
CCC(O)c1ccccc1 (centres undefined) | inactive | inactive | inactive | inactive |  | inactive | inactive | inactive | inactive | 
OCCCNc1ccccc1 | inactive | inactive | inactive | inactive | inactive | inactive | inactive | inactive | inactive | 
CCCC(=O)c1cc(O)c(O)cc1O | 68.6 µM (active) | inactive | inactive | 30.6 µM (active) |  | inactive | inactive | inactive | 5.45 µM (active) | 
CC(=O)OCC1=C(C(=O)O)N2C(=O)[C@@H](NC(=O)Cc3ccccc3)[C@H]2SC1 | inactive | inactive | inactive |  | inactive | inactive | inactive | inactive | inactive | inactive
CCCCCCCCOC(=O)c1cc(O)c(O)c(O)c1 | 61.1 µM (active) | inactive | 54.5 µM (active) | inactive | inactive |  | inactive | inactive | 6.11 µM (active) | 
CC1(C)S[C@@H]2[C@H](N3C(=O)C(c4ccccc4)NC3(C)C)C(=O)N2[C@H]1C(=O)O (some centres undefined) | inactive | inactive | inactive | inactive | inactive | inactive | inactive | inactive | inactive | 
CC(=O)NC[C@H]1CN(c2ccc(N3CCOCC3)c(F)c2)C(=O)O1 | inactive | inactive | inactive | inactive | inactive | inactive | inactive | inactive | inactive | 

SMILES | Potency [1] | Potency [2] | Potency [3] | Potency [4] | outcome [5] | Potency [6] | Potency [7] | outcome [8] | Potency [9] | Potency [10]
COc1ccc(/C=C/C(=O)Nc2ccccc2C(=O)O)cc1OC | inactive | 1.19 µM (active) | inactive | inactive | inactive |  | inactive | inactive |  | 
Cc1ccc(C(C)(C)c2ccc(C)cc2)cc1 | inactive | inactive | inactive |  | inactive | inactive | inactive | inactive | inactive | inactive
NCCCC(=O)O | inactive | inactive | inactive | inactive | inactive | inactive | inactive | inactive | inactive | 
c1ccc2c(c1)OCC(CN1CCCCC1)O2 (centres undefined) | inactive | inactive | inactive | inactive | inactive | inactive | inactive | inactive | inactive | 
O=C1c2ccccc2CN2C(=O)c3ccccc3CN12 | inactive | inactive | inactive | inactive | inactive | inactive | inactive | inactive | inactive | 
CO/N=C(\C(=O)N[C@@H]1C(=O)N2C(C(=O)O)=C(CSc3cnns3)CS[C@H]12)c1csc(N)n1 | inactive | inactive | inactive |  | inactive | inactive | inactive | inactive | inactive | inactive
O=P(O)(O)OP(=O)(O)OP(=O)(O)O | inactive | inactive | inactive | inactive | inactive | inactive | inactive | inactive | inactive | 
NC(=S)NS(=O)(=O)c1ccc(N)cc1 | inactive | inactive | inactive |  | inactive | inactive | inactive | inactive | inactive | inactive
Cc1cnc(C(=O)O)c[n+]1[O-] | inactive | inactive |  | inactive | inactive | inactive | inactive | inactive | inactive | inactive
COc1cc(/C=C/C(=O)CC(=O)/C=C/c2ccc(O)c(OC)c2)ccc1O | 13.3 µM (active) and 13.8 µM (active) | inactive | 18.8 µM (active) and 54.8 µM (active) |  | inactive | inactive | inactive | inactive | 750 nM (active) and 1.68 µM (active) and 548 nM (active) | 
CCN1CCCC1CNC(=O)c1cc(S(=O)(=O)CC)ccc1OC (centres undefined) | inactive | inactive |  |  | inactive | inactive | inactive | inactive | inactive | inactive
CN[C@H](CC(C)C)C(=O)N[C@H]1C(=O)N[C@@H](CC(N)=O)C(=O)N[C@H]2C(=O)N[C@H]3C(=O)N[C@H](C(=O)N[C@@H](C(=O)O)c4cc(O)cc(O)c4-c4cc3ccc4O)[C@H](O)c3ccc(c(Cl)c3)Oc3cc2cc(c3O[C@@H]2O[C@H](CO)[C@@H](O)[C@H](O)[C@H]2O[C@H]2C[C@](C)(N)C(O)[C@H](C)O2)Oc2ccc(cc2Cl)[C@H]1O (some centres undefined) | inactive | inactive |  | inactive | inactive | inactive | inactive | inactive | inactive | inactive
COc1ccc(/C=C/C(=O)O)cc1 | inactive | inactive |  | inactive | inactive | inactive | inactive | inactive | inactive | inactive
CC[C@@H](C)CCCCC(=O)N[C@@H](CCNCS(=O)(=O)O)C(=O)N[C@H](C(=O)N[C@@H](CCNCS(=O)(=O)O)C(=O)N[C@H]1CCNC(=O)[C@H]([C@@H](C)O)NC(=O)[C@H](CCNCS(=O)(=O)O)NC(=O)[C@H](CCNCS(=O)(=O)O)NC(=O)[C@H](CC(C)C)NC(=O)[C@@H](CC(C)C)NC(=O)[C@H](CCNCS(=O)(=O)O)NC1=O)[C@@H](C)O (X3-[Dab(CH2SO3H)]T[Dab(CH2SO3H)][Dab][Dab(CH2SO3H)][dL]L[Dab(CH2SO3H)][Dab(CH2SO3H)]T; lactam 4-C) | inactive | inactive | inactive |  | inactive | inactive | inactive | inactive | inactive | 
CNCC(=O)N[C@@H](CCCN=C(N)N)C(=O)N[C@H](C(=O)N[C@@H](Cc1ccc(O)cc1)C(=O)N[C@H](C(=O)N[C@@H](Cc1cnc[nH]1)C(=O)N1CCC[C@H]1C(=O)N[C@@H](C)C(=O)O)C(C)C)C(C)C | inactive | inactive |  | inactive | inactive |  | inactive | inactive | inactive | inactive
CNC(=O)C[C@@H](N)C(=O)N[C@@H](C(=O)N[C@@H]1C(=O)N2[C@@H]1SC(C)(C)[C@@H]2C(=O)O)c1ccc(O)cc1 | inactive | inactive |  | inactive | inactive | inactive | inactive | inactive | inactive | inactive
NC(N)=NCC1COC2(CCCCC2)O1 (centres undefined) | inactive | inactive |  | inactive | inactive | inactive | inactive | inactive | inactive | inactive
C=C1C(=C/C=C2\CCC[C@]3(C)[C@@H]([C@H](C)CCCC(C)C)CC[C@@H]23)C[C@@H](O)C[C@@H]1O | 29.8 µM (active) | inactive |  | 23.7 µM (active) | inactive | inactive | inactive | inactive | 29.8 µM (active) | inactive
O=C1[O][Bi][O]c2ccccc21 | inactive | inactive |  | inactive |  |  |  |  | inactive | inactive
